This passage reports fold change results from PubChem BioAssay AID1259312 (Keith Lab, Institute of Cancer Science, University of …, 2017).

Out of some 4,500 compounds screened, about 200 (4.4%) were called active. The entries come from a sample that favours actives as a whole. Values without a mark were called inactive.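 Rule for the calls: active = cell survival measured by absorbance rises more than 2.5-fold over infected cells without compound; inactive = the rest.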

This experiment in a line: survival after telomere uncapping, modulators, primary screen, cell-based (AID 1259312).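 Note: virus expresses mutant telomerase RNA that uncaps telomeres and kills cells; compound added 2 days after infection so exposure lasts 3 days.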 Conditions: HCT116 + Ad-hTR-mut, MTT, 5 d; at 10 µM, hits give high values.
For `NC(=S)NCCC[C@H](N)C(=O)O`, the fold change was 1.05.

Take `C(=N\c1nccs1)/c1ccco1`: the fold change was -1.62. Take `CN1CC=C2C(C#N)=C(N)C(C#N)(C#N)C(c3ccc(F)cc3)[C@H]2C1` (stereo partly drawn): the fold change was -37.3. In the case of `CCCCCC(=O)O[C@]1(C(C)=O)CC[C@H]2[C@@H]3CCC4=CC(=O)CC[C@]4(C)[C@H]3CC[C@@]21C` it was -1.16; in that of `CC(=O)C(C(C)=O)C(C(C)=O)C(C)=O`, 3.14 (active). On to `[O-][n+]1onc(C(c2ccccc2)c2ccccc2)c1C(c1ccccc1)c1ccccc1`, for which the fold change is -1.76. Take `O=S(=O)(Nc1ccc2c(c1)OCO2)c1ccc(Cl)cc1`: the fold change is -1.43. Regarding `CCOc1ccc2c(c1)-c1c(sn(-c3ccc(OC)cc3)c1=S)C(C)(C)N2`, the fold change is -1.06. Turning to `c1ccc(-c2nc(SCc3ccon3)[nH]c2-c2ccccc2)cc1`, the fold change was -1.7. For `Cc1[nH]nc2c1C1(CCOCC1)C(C#N)=C(N)O2`, the fold change is -1.27. In the case of `CC1CC(C)CN(S(=O)(=O)c2ccc(Cl)cc2)C1` (stereo not drawn) it was 3.13 (active); in that of `CN(C)CCCN1C(=O)C(O)=C(C(=O)c2ccco2)C1c1cccs1` (stereo not drawn), 1.06; in that of `Nc1cc2ccccc2cc1N`, -1.17. With `CCN(CC)CCNc1ccc([N+](=O)[O-])cc1[N+](=O)[O-]`, the fold change was 3.5 (active). In the case of `Fc1ccc(-c2nc3sc(-c4ccc(F)cc4)nc3s2)cc1` it was -2.41; in that of `O=C(Cc1cccs1)NC1CCCCCC1`, -2.19; in that of `O=[N+]([O-])c1cccc(N2Cc3ccccc3C2)c1`, -1.27. The result for `COc1ccc(S(=O)(=O)N(CCO)C2CCCCC2)cc1` reads 1.31; that for `O=C(CC(C(=O)O)n1ccnc1)c1ccc(C2CCCCC2)cc1` (stereo not drawn), 2.74 (active).

As for `C/C(Cn1nnc2ccccc21)=N\NC(=O)c1c[nH]c2ccccc12`, the fold change was -2.58. The result for `CCC1CN2CCc3cc(OC)c(OC)cc3[C@@H]2C[C@@H]1C[C@H]1NCCc2cc(OC)c(OC)cc21` (stereo partly drawn) reads -4.98; that for `Nc1ccc(S(=O)(=O)Nc2ccccc2)cc1`, -1.09. The result for `ClC(Cl)(Cl)C(c1ccc(Br)cc1)c1ccc(Br)cc1` reads 3.49 (active); that for `O=S(=O)(NC1CCCCCC1)c1ccc(F)cc1`, -1.23; that for `O=[N+]([O-])c1ccc(Cl)c(N2CCCC2)c1`, 2.03. The result for `CN1CC(C(=O)Nc2ccc3c4c(cccc24)CC3)CC1=O` (stereo not drawn) reads 1.08; that for `c1ccc(-c2noc(CSc3nnnn3-c3ccccc3)n2)cc1`, -1.1; that for `CC1CCCN(c2nc3ccccn3c(=O)c2C=O)C1` (stereo not drawn), -1.15.

Turning to `Cc1cc2ccc(=O)oc2cc1OC[C@@H](O)C(C)(C)O`, the fold change was -1.35.

In the case of `O=C(O)c1csc2c1CCCC2`, the fold change was 2.51 (active). In the case of `N#CCS/C(SCC(=O)c1ccc(Br)cc1)=C(/C#N)C(=O)c1ccc(Br)cc1` it was 1.41. On to `CC(=O)c1c(C)nc(-c2cccs2)n1O`, for which the fold change was -1.92. The result for `CSc1nc(-c2ccc([N+](=O)[O-])cc2)nn1C` reads -3.83; that for `CN(C)c1ccc(C=Nc2ccc3[nH]c(=O)[nH]c3c2)cc1[N+](=O)[O-]`, -1.64; that for `CSCCC(C(=O)O)N1C(=O)/C(=C2/C(=O)N(C)c3ccccc32)SC1=S` (stereo not drawn), -1.54. In the case of `CC(=O)c1c(O)c(C)c(O)c2c1OC1=CC(=O)C(C(C)=O)C(=O)[C@@]12C` (stereo partly drawn) it was -1.06; in that of `OCC1(O)OC[C@H](O)[C@@H](O)[C@@H]1O` (stereo partly drawn), 2.95 (active); in that of `O=[N+]([O-])c1ccc(N2CCN(S(=O)(=O)c3ccc(Br)cc3)CC2)cc1`, 1.35. The result for `CCCCc1ccc(C2C3=C(CC(C)(C)CC3=O)OC3=C2C(=O)CC(C)(C)C3)s1` reads -1.42. Consider `CN=C1S/C(=C/c2ccc(C)o2)C(=O)N1C`, for which the fold change is -1.34. Consider `O=[N+]([O-])c1ccc(S(=O)(=O)N2CCOCC2)cc1`, for which the fold change was 2.47. Turning to `Cc1ccc(N=Nc2ccccc2)c(N)n1`, the fold change was 3.19 (active). Take `Cc1c(C(=O)OC(C)C)sc(NC(=O)C(F)(F)C(F)(F)C(F)(F)C(F)(F)F)c1C(=O)OC(C)C`: the fold change is -1.73. The result for `O=C1CC(=O)N(c2ccc(Br)cc2)N1` reads -1.32; that for `NC(=O)c1c(NC(=O)CN2CCCCC2)sc2c1CCCC2`, -1.75; that for `N#CC1(C#N)C(c2ccc(O)cc2)C(C(=O)c2ccccc2)N2c3ccccc3C=CC21` (stereo not drawn), 1.02. As for `COc1ccc(S(=O)(=O)N2CC(C)CC(C)C2)cc1` (stereo not drawn), the fold change was 3.34 (active).

As to `Clc1nc2ccccc2nc1-c1ccccc1`, the fold change is -1.36. In the case of `COc1ccc(S(=O)(=O)N2CCN(CCO)CC2)cc1` it was -1.24; in that of `O=C(Nc1ccc(F)cc1)Nc1nncs1`, -1.15. The result for `COc1ccc(-c2nn(CN3CCN(C(c4ccccc4)c4ccccc4)CC3)c(=S)n2C)cc1` reads -1.05. The result for `NS(=O)(=O)c1cc(C(=O)O)c(Cl)cc1Cl` reads -1.78.

Regarding `CS(=O)(=O)Nc1ccc(F)cc1F`, the fold change is -1.21. The result for `COc1ccccc1OCCSc1nc2ccccc2o1` reads -1.24; that for `NC(CC(=O)O)C(=O)O` (stereo not drawn), 1.14; that for `CCOC(=O)c1nonc1N`, 3.82 (active). In the case of `OCCN=Cc1c(O)ccc2ccccc12` it was “inactive”; in that of `Oc1c(Br)cc(Br)cc1C=Nc1ccc(F)cc1`, “inactive”; in that of `Oc1ccc2ccccc2c1C=Nc1ccc(Cl)cn1`, “active”. The result for `Cc1ccc(C2C(C#N)=C(N)OC3=C2C(=O)CCC3)o1` (stereo not drawn) reads -2.21; that for `Cc1cc(C)n2[nH]c(=O)c([N+](=O)[O-])c2n1`, 1.66. As to `COC(=O)C1=C(N)C(C(=O)OC)=c2s/c(=C/c3cccnc3)c(=O)n2C1c1cccnc1` (stereo not drawn), the fold change was 1.8. In the case of `N=C(N)SCc1csc(N)n1` it was 1.98. The result for `CC(C)NC(=O)C(=O)NC1CC(C)(C)NC(C)(C)C1` reads -2.38; that for `O=C(O)C1OC(O)C(O)C(O)C1O` (stereo not drawn), -2.05; that for `CC(C)N1CC=C2C(C#N)=C(N)C(C#N)(C#N)C(c3ccc(F)cc3)[C@H]2C1` (stereo partly drawn), 3.68 (active). Consider `CN(C)CCNc1ccc(Cl)cc1[N+](=O)[O-]`, for which the fold change was 1.53. In the case of `O=C1C2C3c4ccccc4C(c4ccccc43)C2C(=O)N1c1ccc2ccccc2c1` (stereo not drawn) it was 3.16 (active); in that of `COc1cc(OC)cc([C@@H]2[C@@H](C(C)(C)C)C(C#N)(C#N)[C@H]3C=Cc4ccccc4N23)c1`, 1.39; in that of `COC(=O)C1=c2s/c(=C/c3ccncc3)c(=O)n2C(c2ccncc2)C(C#N)=C1N` (stereo not drawn), 1.32. The result for `CS(=O)(=O)Nc1ccc(Cl)cc1Cl` reads -1.31. With `OCc1ccccc1O[C@@H]1O[C@H](CO)[C@@H](O)[C@H](O)[C@H]1O`, the fold change was 1.37.

As for `CSC(=Nc1ccc(C)c(C)c1)NC#N`, the fold change is 3.26 (active). The result for `c1ccc(-c2nc(Sc3nc(-c4ccccc4)nc4ccccc34)c3ccccc3n2)cc1` reads -1.53; that for `O=c1[nH]c(SCc2nc3ccc([N+](=O)[O-])cc3[nH]2)nc2ccccc12`, “inactive”. Regarding `O=C1NC(=O)/C(=C\c2ccc(-c3cccc(C(F)(F)F)c3)o2)S1`, the fold change was -1.8. In the case of `N#CCN(CC#N)C(=O)c1cccs1` it was 4.34 (active). In the case of `O=C(Nc1ccc(Br)cc1Br)C(Cl)Cl` it was -6.77. For the compound `N=C1S/C(=C/c2cn[nH]c2-c2ccc(F)cc2)C(=O)N1c1nonc1N`, the fold change is -1.44. The result for `O=[N+]([O-])c1ccccc1S(=O)(=O)n1cnc2ccccc21` reads 3.82 (active); that for `NC(=O)CSc1nnc(SCC(N)=O)s1`, -3.2. The result for `S=c1[nH]nc(-c2cccs2)n1-c1ccccc1` reads -1.22; that for `Cc1cc(C)nc(/N=C(/N)Nc2ccc(C)c([N+](=O)[O-])c2)n1`, -1.56.

For `Clc1nc2nonc2nc1Nc1ccc(Br)cc1`, the fold change is -1.13. The result for `N#Cc1c(C(F)(F)F)cc(-c2cccs2)[nH]c1=S` reads 4.58 (active). The result for `NC(=O)c1[nH]ncc1[N+](=O)[O-]` reads 1.08; that for `CC(=O)Nc1sc2c(c1C(N)=O)CCCC2`, -1.98. The result for `O=S(=O)(NCC1CCCO1)c1ccc(Br)cc1` (stereo not drawn) reads 3.1 (active). In the case of `c1ccc(-c2ccc(CSc3nc4ccccc4o3)cc2)cc1`, the fold change is -1.02. The result for `O=S(=O)(c1cc(Cl)ccc1Cl)N1CCc2ccccc2C1` reads 1.42. In the case of `CN1CCc2c(sc(N)c2C#N)C1` it was 1.58; in that of `Cc1cc(C)cc(OCC(=O)N=Nc2c(O)[nH]c3ccccc23)c1`, “inactive”. In the case of `Cn1nccc1C(=O)Nc1nc2ccccc2s1`, the fold change is -1.5. Regarding `Clc1ccc(CSc2nnc(-c3cccc(Br)c3)o2)c(Cl)c1`, the fold change is 2.77 (active). The result for `Nc1cc(Cl)ccc1N1CCOCC1` reads 1.23; that for `N#C/C(=C\c1ccccc1/C=C(\C#N)c1ccc2c(c1)OCO2)c1ccc2c(c1)OCO2`, 1.78. In the case of `CCN(CC)CC(=O)Nc1sc2c(c1C(N)=O)CCCC2`, the fold change was 1. In the case of `O=C1C=CC(=O)N1c1ccc(Cl)c(Cl)c1` it was -1.48; in that of `COC1OC(C)C(OCc2ccccc2)C(O)C1O` (stereo not drawn), 1.93. In the case of `CCn1c(=O)n(CC)c2cc(S(=O)(=O)NC3CCCCC3)ccc21` it was 1.22; in that of `Nc1nonc1C(=O)NCCNS(=O)(=O)c1ccccc1`, 3.28 (active); in that of `COC(=O)C1=C(C(=O)OC)SC2(S1)C(C(=O)OC)=C(C(=O)OC)SC1=C2c2cc(OC)ccc2NC1(C)C`, 1.52.

Turning to `CCOC(=O)C1=C(C(=O)OCC)SC(=C2C(=S)C(C)(C)N(C)c3ccc(C)cc32)S1`, the fold change was -1. In the case of `O=S(=O)(Nc1ccc(S(=O)(=O)Nc2ccccc2Cl)cc1)c1ccc2c(c1)OCCO2` it was -1.07; in that of `Nc1cc(N2CCOCC2)ccc1[N+](=O)[O-]`, 3.38 (active); in that of `O=C1NC(=S)N/C1=C/c1c(F)cccc1Cl`, 1.33. Take `CC1CCCN(S(=O)(=O)c2ccc(Br)cc2)C1` (stereo not drawn): the fold change was 1.44. In the case of `Brc1ccc(-c2csc(Nc3ccccc3)n2)cc1` it was -1.95; in that of `Cc1cc(C)n(C(=O)c2nn(C)cc2[N+](=O)[O-])n1`, 1.61; in that of `O=C(O)CCc1cn(CCC(=O)O)cn1`, 3 (active). In the case of `Nc1c(Cl)cc(-c2nc3ccccc3o2)cc1Cl` it was 1.24; in that of `CN1CC=C2[C@H](C1)[C@@H](c1ccccc1F)C(C#N)=C(N)C2(C#N)C#N`, 1.08; in that of `Oc1ccc(Br)cc1C=Nc1cc(Cl)ccc1Cl`, “inactive”.
